In PubChem BioAssay (NCATS):
Inconclusive results are not listed. A call without a number means that no potency is given here. Calls of active or inactive are those of the source. Calls follow the shape of the dose curve; as a rule, active = well fitted curve in the direction sought with a large enough effect; inconclusive = small, poorly fitted or top-dose-only effect, or another doubt; inactive = no such curve, though single readings can be large; an effect the other way counts as inactive or inconclusive.

Legend:
[1] = NS1 protein of Zika virus - qHTS assay to identify small molecule inhibitors in human HEK 293 cells (AID 1347053); also: nearly all actives have a fitted effect of over 55% in size
In short: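 Readout was TR-FRET using paired anti-NS1 antibodies after 24 h infection of HEK 293 cells with ZIKV MR766 (MOI = 0.5). Compound preceded virus by 1 h; reduced signal reflects lower NS1 expression.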

[2] = qHTS of pediatric cancer cell lines to identify multiple opportunities for drug repurposing: Primary screen for TC32 cells (AID 1347089); also: nearly all actives have a fitted effect of over 60% in size
In short: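 Luminescent CellTiter-Glo read-out of metabolically active TC32 cells after 48 h compound exposure. Primary: MIPE 11-point, 0.78 nM–46 µM; NPC 8-point, 0.59 nM–46 µM. Confirmatory: 11-point dilutions.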

[3] = qHTS of pediatric cancer cell lines to identify multiple opportunities for drug repurposing: Primary screen for DAOY cells (AID 1347090); also: nearly all actives have a fitted effect of over 55% in size
In short: (§1)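 Eight- or eleven-point concentration series, 48 h treatment at 37 degrees C in growth media; readout CellTiter-Glo luminescence. Potency and efficacy were taken from the concentration-response curves.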

[4] = qHTS of pediatric cancer cell lines to identify multiple opportunities for drug repurposing: Primary screen for SJ-GBM2 cells (AID 1347091)
In short: as §1

[5] = qHTS of pediatric cancer cell lines to identify multiple opportunities for drug repurposing: Primary screen for A673 cells (AID 1347092); also: nearly all actives have a fitted effect of over 45% in size
In short: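 A673 cells (500-1,000 cells/well in growth media) were pre-incubated 5 h at 37 degrees C, then exposed to compounds for 48 h. Viability was read as CellTiter-Glo luminescence; concentration-response curves came directly from the primary screen.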

[6] = qHTS of pediatric cancer cell lines to identify multiple opportunities for drug repurposing: Primary screen for SK-N-MC cells (AID 1347093)
In short: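 Metabolically active cells were quantified by ATP-dependent luminescence (CellTiter-Glo, 15 min at room temperature) following 48 h treatment. Cells had been plated at 500-1,000 per well and settled for 5 h beforehand.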
Potency is read from the fitted curve at half-maximal effect.

Structure (SMILES) | Potency [1] | Potency [2] | Potency [3] | Potency [4] | Potency [5] | Potency [6]
O=C(O)C(=O)Nc1cccc(C2=NN=N[N]2)c1 | inactive | inactive | inactive | inactive | inactive | inactive
O=C1NCCc2[nH]c(-c3ccncc3)cc21 | 9.35 µM (active) | 11.7 µM (active) | 4.69 µM (active) | 2.35 µM (active) | 1.18 µM (active) | 4.18 µM (active)
CCOC(=O)C1=C(C)NC(=S)NC1c1cccc(O)c1 (stereo not given) | 0.332 µM (active) | 1.31 µM (active) | 0.469 µM (active) | 0.0372 µM (active) | 0.0469 µM (active) | 0.264 µM (active)
CCCCC(=O)O[C@]1(C(=O)CO)[C@@H](C)C[C@H]2[C@@H]3CCC4=CC(=O)C=C[C@]4(C)[C@@]3(F)[C@@H](O)C[C@@]21C | inactive | inactive | inactive | inactive |  | inactive
NC(=O)c1cccc(-c2cccc(OC(=O)NC3CCCCC3)c2)c1 | inactive | inactive | inactive |  |  | inactive
CC(C=CC(=O)NO)=C[C@@H](C)C(=O)c1ccc(N(C)C)cc1 | inactive | 2.34 µM (active) |  | 1.87 µM (active) | 0.59 µM (active) | 
Cn1cc(C=CC(=O)c2cccc(F)c2)cc1C=CC(=O)NO | inactive | inactive |  | inactive | 9.35 µM (active) | 
